Values joined by “and” are separate entries in the source; they are usually repeats but may differ in a detail not shown here. Identical values can stand only once. About 2,000 (36%) of roughly 5,500 compounds were called active. Not shown: some 18% with an inconclusive outcome. Rule as the data show it: active = normalized growth mostly below about 0.91 (no sharp cut-off); inconclusive = no clear call, values can overlap the other calls; inactive = mostly above about 0.92. This is one part of the list.
Assay: chemical genetic growth profiling, strain panel (AID 1159580);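 also: tested at 20 µM; growth read once vehicle control cultures reached saturation at 30 °C; 1 = growth at the plate median or of vehicle wells; lower values mean less growth of the strain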
Conditions: S. cerevisiae deletion strains, growth OD

Measured: normalized growth

CC(C)c1c(O)ccc2c1CCC1C(C)(C)CCC[C@]21C (stereo partly specified)
inactive: locus YCL069W, strain vba3, stronger effect = lower value 0.932 | locus YDL005C, strain med2, stronger effect = lower value 0.961 | locus YDR001C, strain nth1, stronger effect = lower value 1 | locus YDR334W, strain swr1, stronger effect = lower value 0.974 | locus YEL037C, strain rad23, stronger effect = lower value 0.991 | locus YER111C, strain swi4, stronger effect = lower value 0.971 | locus YER155C, strain BEM2 (second series), stronger effect = lower value 0.925 | locus YFR010W, strain ubp6, stronger effect = lower value 0.929 | locus YGL173C, strain kem1, stronger effect = lower value 0.947 | locus YJL092W, strain hpr5, stronger effect = lower value 0.926 | locus YJL115W, strain asf1, stronger effect = lower value 1.02 | locus YJL154C, strain vps35, stronger effect = lower value 1.01
active: locus YAL013W, strain DEP1, stronger effect = lower value 0.063 | locus YAL021C, strain ccr4, stronger effect = lower value 0.888 | locus YAL026C, strain drs2, stronger effect = lower value 0.451 | locus YAL030W, strain snc1, stronger effect = lower value 0.319 | locus YBL061C, strain skt5, stronger effect = lower value 0.329 | locus YBR009C, strain hhf1, stronger effect = lower value 0.182 | locus YBR021W, strain FUR4, stronger effect = lower value 0.517 | locus YBR023C, strain chs3, stronger effect = lower value 0.43 | locus YBR171W, strain sec66, stronger effect = lower value 0.606 | locus YBR229C, strain ROT2, stronger effect = lower value 0.245 | locus YBR231C, strain swc5, stronger effect = lower value 0.258 | locus YBR279W, strain paf1, stronger effect = lower value 0.769 | locus YCL011C, strain gbp2, stronger effect = lower value 0.365 | locus YCL016C, strain dcc1, stronger effect = lower value 0.353 | locus YCL029C, strain bik1, stronger effect = lower value 0.29 | locus YCR088W, strain abp1, stronger effect = lower value 0.848 | locus YDL035C, strain GPR1, stronger effect = lower value 0.118 | locus YDL040C, strain nat1, stronger effect = lower value 0.749 | locus YDL074C, strain BRE1, stronger effect = lower value 0.111 | locus YDL101C, strain DUN1, stronger effect = lower value 0.185 | locus YDL134C, strain PPH21, stronger effect = lower value 0.0876 | locus YDL185W, strain tfp1, stronger effect = lower value 0.135 | locus YDL192W, strain arf1, stronger effect = lower value 0.139 | locus YDR069C, strain doa4, stronger effect = lower value 0.842 | locus YDR101C, strain arx1, stronger effect = lower value 0.43 | locus YDR137W, strain rgp1, stronger effect = lower value 0.134 | locus YDR150W, strain NUM1, stronger effect = lower value 0.399 | locus YDR159W, strain sac3, stronger effect = lower value 0.304 | locus YDR162C, strain NBP2, stronger effect = lower value 0.0592 | locus YDR195W, strain ref2 0.163 | locus YDR297W, strain sur2, stronger effect = lower value 0.353 | locus YDR318W, strain mcm21, stronger effect = lower value 0.182 | locus YDR335W, strain msn5, stronger effect = lower value 0.863 | locus YDR388W, stronger effect = lower value 0.38 | locus YDR392W, strain spt3, stronger effect = lower value 0.141 | locus YDR502C, strain sam2, stronger effect = lower value 0.185 | locus YEL003W, strain gim4, stronger effect = lower value 0.543 | locus YEL061C, strain CIN8 (second series), stronger effect = lower value 0.667 | locus YER015W, strain faa2, stronger effect = lower value 0.548 | locus YER016W, strain bim1, stronger effect = lower value 0.302 | locus YER110C, stronger effect = lower value 0.713 | locus YER155C, strain BEM2, stronger effect = lower value 0.0776 | locus YER167W, strain BCK2, stronger effect = lower value 0.0994 | locus YGL078C, strain dbp3, stronger effect = lower value 0.835 | locus YGL086W, strain mad1, stronger effect = lower value 0.135 | locus YGL167C, strain pmr1, stronger effect = lower value 0.248 | locus YGL227W, strain vid30, stronger effect = lower value 0.691 | locus YGL240W, strain doc1, stronger effect = lower value 0.822 | locus YGL248W, strain PDE1, stronger effect = lower value 0.113 | locus YGL253W, strain hxk2, stronger effect = lower value 0.67 | locus YGR135W, strain pre9, stronger effect = lower value 0.373 | locus YGR252W, strain gcn5, stronger effect = lower value 0.212 | locus YHR013C, strain ard1, stronger effect = lower value 0.548 | locus YHR027C, strain rpn1, stronger effect = lower value 0.527 | locus YHR030C, strain SLT2, stronger effect = lower value 0.06 and 0.129 | locus YHR079C, strain IRE1 (second series), stronger effect = lower value 0.335 | locus YHR079C, strain IRE1, stronger effect = lower value 0.215 | locus YHR094C, strain hxt1, stronger effect = lower value 0.272 | locus YHR129C, strain ARP1, stronger effect = lower value 0.0824 | locus YHR142W, strain chs7, stronger effect = lower value 0.682 | locus YHR200W, strain rpn10, stronger effect = lower value 0.309 | locus YIL066C, strain RNR3, stronger effect = lower value 0.111 | locus YIL073C, strain SPO22, stronger effect = lower value 0.181 | locus YIL125W, strain kgd1, stronger effect = lower value 0.395 | locus YIR030C, strain dcg1, stronger effect = lower value 0.292 | locus YJL095W, strain BCK1 (second series), stronger effect = lower value 0.103 | locus YJL095W, strain BCK1, stronger effect = lower value 0.0705 and 0.204 | locus YJL129C, strain trk1, stronger effect = lower value 0.259 | locus YJL134W, strain LCB3, stronger effect = lower value 0.373 | locus YJL164C, strain tpk1, stronger effect = lower value 0.197 | locus YJL166W, strain qcr8, stronger effect = lower value 0.32 | locus YJL168C, strain set2, stronger effect = lower value 0.725 | locus YJL187C, strain SWE1 (second series), stronger effect = lower value 0.117 | locus YJL187C, strain SWE1, stronger effect = lower value 0.403
